Compound activity as filed in PubChem BioAssay.
Many of the other results were omitted from the sample, so hits are more common in it than they were.
Pf Dd2 growth – inhibitors of Plasmodium falciparum Dd2 growth; hit rate 4.3% among 120,000; AID 1347417; P. falciparum Dd2 growth, SYBR Green, 72 h; Potency, µM (series often up to 28.9 µM), for the others: at the top dose activity, negative = inhibition, actives largely listed as inhibitors; active means well fitted inhibition curve with a large enough effect;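 further: plate controls were DMSO vehicle for no effect and reference drug for full effect; nearly all actives have a fitted effect of over 65% in size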
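Readout: SYBR Green fluorescence, 485 nm excitation, 535 nm emission, after ~16 h lysis at 37C. Before that, Dd2-infected red cells (2.5% hematocrit) grew 72 h with compound, 29 uM top final concentration.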
Active calls of the source: *; i = inactive; [ ] = remark or other dose. Potency means the concentration at half of the fitted maximal effect.

SMILES	Pf Dd2 growth
Cn1c(Cn2cccn2)nnc1C1CC(NC(=O)COc2cccnc2)C1 (centres undefined)	-23%
CCc1nc(-c2c3n(c(=O)n(Cc4cc(F)cc(F)c4)c2=O)CCCC3)no1	i
CCCNC(=O)N1CCC(c2noc(COc3ccc(F)cc3)n2)C1 (centres undefined)	-29%
C[S+](=O)([O-])c1ccc(-c2nc(C(=O)N3CCOCC3)n3ccncc23)cc1	7.9µM*
CCOC(=O)C1=C(CN2CCN(c3cc(C)ccc3C)CC2)NC(=O)NC1c1ccc(Cl)cc1 (centres undefined)	10µM*
CC(C)(C)C1CCc2nc(NC(=O)Cc3ccccc3)sc2C1 (centres undefined)	11µM*
Cc1ccc(-c2nc3c(c(SCC(=O)Nc4ccccc4Cl)n2)Cc2c(CO)cnc(C)c2O3)cc1	19%
Cc1ccccc1-c1[nH]nc2ncc(-c3c(C)noc3C)nc12	-4%[44.1 µM]
CC1(c2ccccc2)N(Cc2ccccc2C#N)C(=O)OC12CCN(C(=O)Cc1cccc(F)c1)CC2 (centres undefined)	11µM*
CNC(=O)C1(N2CCC[C@H]2C(=O)NCCOC)CCCCC1	3%[44.1 µM]
Cc1ccc(CNC(=O)c2nnn(CC(=O)Nc3cc(C)ccc3C)c2N)cc1	i
COC(=O)[C@H](Cc1ccc(OC)cc1)NC(=O)[C@@H]1CN(C(=O)c2cccc(F)c2)CCN1C(C)=O	-6%
NCC(=O)N1Cc2ccccc2CC2(CCCN(CC3CCCC3)C2)C1 (centres undefined)	7.9µM*
COc1ccc(-c2nc(C)nc3c2CN(C(=O)c2ccccc2)CC3)cc1	i
CN(C)C(=O)N1CCCC(c2nc(-c3ccccc3)no2)CCNC(=O)CC1 (centres undefined)	7%
COc1cc(-c2ccnc3nc(CCc4ccccc4)nn23)cc(OC)c1OC	11µM*
CN1C(=O)Cc2cc(C(=O)N3CCN(c4ccccc4Cl)CC3)ccc21	i
CC(C(=O)NCC1CCOCC1)c1ccccc1 (centres undefined)	15%
CNC(=O)[C@@H]1CN(C(=O)c2conc2C)C[C@H]1COC	23%
COc1ccccc1N1CCN([C@H]2[C@@H]3OC[C@@H](O3)[C@@H](NCc3ccncc3)[C@@H]2O)CC1	-7%[44.1 µM]
COc1ccc(CN2CC[C@H](CNC(=O)C3CC3)[C@H](N(C)C)C2)c(OC)c1	i
COc1ccccc1Nc1ncc2c(n1)CN(C(=O)c1ccc(Oc3ccccc3)cc1)CCN2	8.9µM*
CC(=O)NC1(C)CCN(c2cccc(C(F)(F)F)c2)CC1	-19%[44.1 µM]
COc1ccc(C(=O)N2CCCC(c3nc(-c4ccccc4)no3)CCNC(=O)CC2)c(OC)n1 (centres undefined)	11µM*
COC(=O)c1ccc(Cn2c(SCC(=O)Nc3ccc(F)cc3)nc3ccccc32)cc1	22%
SMILES	Pf Dd2 growth
COc1ccc(N2CCN(C3CCCN(CC(N)=O)C3)CC2)cc1 (centres undefined)	-13%
O=C(c1cccnc1)N1CCC2(CC1)NCCc1c2[nH]c2ccccc12	-13%
COc1cccc(CN2CCc3nc(C(=O)Nc4cccnc4)oc3CC2)c1	-3%[44.1 µM]
Cc1ccc(CCNC(=O)C(C)n2nc(C)c3c(C)n(-c4ccc(C)cc4)nc3c2=O)cc1 (centres undefined)	i
CCOc1ccc(/C=C/C(=O)Nc2ccc3nc(N(CC)CC)cc(C)c3c2)cc1OC	1µM*
COCCC(=O)N1CC(F)(F)C[C@H]1c1nc(-c2cccnc2)no1	23%
CN1CCN(C(=O)c2cnn(-c3ccc(F)cc3F)c2C2CCN(C(=O)OC(C)(C)C)CC2)CC1	16%
O=C(c1cccnc1)N1CCC2(CC1)C(=NC1CCCCC1)NC(=O)N2c1cccnc1	28%
CC1CCCCN1CCNC(=O)c1ccc(Cn2c(SCc3ccccc3)nc3cccnc32)cc1 (centres undefined)	5.6µM*
O=C(Nc1ccc2nc(SCC(=O)N3CCOCC3)sc2c1)c1cccc(Br)c1	-6%
CN(Cc1cc(-c2ccccc2)no1)Cc1ncccc1C(=O)O	1%
CCCC1(CO)CCCN(CC(=O)NC(C)(C)CC)C1 (centres undefined)	-25%
CCc1ccc(-c2nn(CC(=O)NCc3ccccc3)c3c2cnc2ccc(F)cc23)cc1	-1%
CCC1(O)CCC12CCN(C(=O)c1cccs1)CC2 (centres undefined)	-15%
O=C(CC1COCCN1)N(Cc1cccnc1)Cc1cccnc1 (centres undefined)	4%
c1cncc(Nc2cc3c(cn2)CN(Cc2cccs2)CCN3)c1	0%[44.1 µM]
Cc1cc(C(=O)N2CCC(c3nnc(Cn4ccnc4)n3C)CC2)cs1	0%
COc1ccccc1N1CCN(S(=O)(=O)c2cc(-c3cc(C)no3)ccc2C)CC1	-4%
COCCc1nn2c(=O)cc(COC(=O)c3ccc(C(C)(C)C)cc3)nc2s1	14µM*
CSCCC(=O)N1CCCC1C(=O)Nc1cccc(-n2cccn2)c1 (centres undefined)	-12%
O=C(C1CC2(CCNCC2)CN1)N1CCCN(Cc2ccc(F)cc2)CC1 (centres undefined)	-18%
CCN(C(=O)C(Cc1ccccc1)NS(=O)(=O)c1cccc2nsnc12)c1ccccc1 (centres undefined)	3%
Cc1ccc(Cn2c(C3CCN(C(=O)c4ccccc4Cl)CC3)n[nH]c2=O)cc1	-19%
COc1ccc(C(=O)Nc2nc3c(s2)CCCC3)cc1Cl	-25%
O=C(c1ccoc1)N1C[C@H]2OC(=O)N(CCCN3CCOCC3)[C@H]2C1	-1%
SMILES	Pf Dd2 growth
COCCCN1CC2(CCC1=O)CCN(Cc1nonc1C)CC2	-1%
Cc1ccc(-c2nnc(Nc3cccc(Cl)c3)c3ccccc23)cc1S(=O)(=O)N1CCN(C)CC1	-5%
CCc1nc2nccc(-c3ccc(OC)c(OC)c3)n2n1	-21%
COc1ccccc1CNC1(Cc2cc(CN3CCOCC3)on2)COC1	12%[44.1 µM]
COCCC1(NS(C)(=O)=O)CCN(C(=O)c2ccc(OC)nc2)CC1	28%
COc1ccc(-c2ccc3c(c2)C(=O)N2CC[C@H](NC(=O)c4cccs4)[C@H]2C(=O)N3)cc1	-1%
O=C1Nc2ccccc2CC12CCCN2C1CCCCC1 (centres undefined)	10µM*
Cc1cccc(NC(=O)c2c(NC(=O)c3ccco3)sc3c2CCC(C(C)(C)C)C3)c1 (centres undefined)	7.1µM*
C=CCNC(=O)Cc1ccc(N(Cc2ccccc2)C(=O)c2ccco2)cc1	i
COc1cccc(Nc2ncc(-c3c(C)noc3C)c3c2OCC3)c1	5%[44.1 µM]
COc1cccc(C(=O)NC2CCCN(c3cc(-c4ccccc4)[nH]n3)C2)c1OC (centres undefined)	-14%
COc1ccc(-c2noc([C@@H]3C[C@H](NS(=O)(=O)c4ccccc4)CN3C)n2)cc1	i
COCCN1Cc2[nH]nc(-c3cccc(COC)c3)c2CC1=O	-25%[44.1 µM]
